Assay results: PubChem BioAssay AID588855 (National Center for Advancing Translational Sciences (NCATS), 2011)
The campaign covered roughly 410,000 compounds. About 5,000 (1.2%) were called active. Roughly 13% stayed inconclusive and do not appear here. The call rests on the fitted dose curve; in most records, active means well fitted inhibition curve with a large enough effect; inconclusive means small, poorly fitted or top-dose-only effect; inactive means no such curve, though single readings can be large or run the other way. Shown is part of a subset that was picked to be rich in actives.

Assay: qHTS for Inhibitors of TGF-b; further: nearly all actives have a fitted effect of over 65% in size
Details: HepG2 CAGA-GFP TGF-b/SMAD3 reporter, GFP fluorescence, 18 h, TGF-beta stimulated, 500 pg/mL final; series mostly up to 46.1 µM; activity, negative = inhibition: at the top concentration
Method in brief: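 Read-out: total well GFP (ex488/em500-530) summed from mean per-cell fluorescence. Cells: HEPG2 CAGA-GFP, 1% FBS DMEM, 18 h at 37 degrees C with 500 pg/mL final TGF-beta. Unstimulated wells served as the full-inhibition control; stimulated DMSO wells = 0%.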
On the % scale 0 is the no-effect control and ±100 the full control effect; potency means the concentration at half of the fitted maximal effect.

SMILES | activity, negative = inhibition | Potency
CCOC(=O)c1ccc(NC2=CC(c3ccc(OCC)cc3)N(c3ccc(C(=O)OCC)cc3)C2=O)cc1 (configuration not stated) | 11.5% (inactive) | 
CC(C)c1ccc2c(c1)c(SC(C)(C)C)c(CC(C)(C)C(=O)O)n2Cc1ccc(Cl)cc1 |  | 10 µM (active)
Cc1cc(Nc2cccc(C(F)(F)F)c2)nc2ccc(NC(=O)c3ccc(=O)[nH]c3)cc12 | -3.23% (inactive) | 
Cc1ccc(-c2nc(CSCC(=O)NC3CCN(Cc4ccccc4)CC3)c(C)o2)cc1 |  | 11.2 µM (active)
CCOC(=O)c1c(-c2ccccc2)oc2cc(Br)c(O)c(C=O)c12 | 0% (inactive) | 
CCCN(CC1COc2ccccc2O1)C(=S)Nc1ccc(C)cc1 (configuration not stated) | 0% (inactive) | 
Cn1c(N)c(C(=O)COC(=O)/C=C/c2cccc(C(F)(F)F)c2)c(=O)n(C)c1=O | -3.63% (inactive) | 
COc1ccc(NS(=O)(=O)c2cc(NC(=O)/C=C/c3cc(OC)c(OC)c(OC)c3)ccc2N2CCCCC2)cc1 | 0% (inactive) | 
COc1ccc(N2CCN(c3nc(-c4ccccc4F)nc4ccccc34)CC2)cc1 | -10.1% (inactive) | 
CC(=O)c1ccc2c(c1)c1ccccc1n2CC(C)C |  | 7.08 µM (active)
Cc1ccc(NC(=O)Nc2nnc(-c3ccncc3)s2)cc1 |  | 11.2 µM (active)
CCCOc1ccc(-c2cccc(NS(=O)(=O)c3ccccc3)c2)nn1 |  | 10 µM (active)
Cc1cccc(NC(=O)Cn2c(=O)n(CCC(C)C)c(=O)c3cccnc32)c1 | -3.93% (inactive) | 
CC(CNC(=O)c1nnc(Cc2cccc(F)c2)o1)c1ccccc1 (configuration not stated) | 9.42% (inactive) | 
COc1ccc(CCC(=O)NCc2ccc3c(c2)CCN3C(=O)c2ccc(F)cc2)cc1 | 13.9% (inactive) | 
O=C(CC(c1cccs1)N1Cc2ccccc2C1=O)Nc1ccc(F)c(F)c1 (configuration not stated) | -4.52% (inactive) | 
CCOC(=O)N1CCc2c(sc3c2C(=O)NC(c2ccccc2F)N3)C1 (configuration not stated) | 0.134% (inactive) | 
Cc1cccc(N2C(=O)N3[C@H](c4ccc(F)cc4)[C@@H]4C(=O)N(C5CCCCC5)C(=O)[C@@H]4[C@]3(Cc3ccccc3)C2=O)c1 | 17.6% (inactive) | 
COc1ccccc1Oc1ccc(S(=O)(=O)Nc2cccnc2)cc1 | 9.04% (inactive) | 
Cc1ccc2nc(COc3ccccc3NC(=O)Nc3ccc(F)c(Cl)c3)cc(=O)n2c1 | -6.3% (inactive) | 
O=C(CSc1ncnc2scc(-c3ccccc3)c12)NCc1ccc2c(c1)OCO2 | -23.1% (inactive) | 
CC(C)[C@@H](NC(=O)OC(C)(C)C)C(=O)NCC1CCC(C(=O)N[C@@H](Cc2ccccc2)C(=O)O)CC1 (some centres not stated) | 8.54% (inactive) | 
COc1ccc(OC)c(C2C3=C(N=c4s/c(=C\c5cccc(O)c5)c(=O)n42)c2ccccc2CC3)c1 (configuration not stated) |  | 15.8 µM (active)
Cc1ccc(NC(=O)CSc2nc3ccccc3c3nc(CCn4cncc4C)nn23)cc1F | 50.7% (inactive) | 
COc1ccc(CNC(=O)c2cc3c(=O)[nH]c4ccc(C)cc4c3s2)c(OC)c1 | -24.9% (inactive) | 

SMILES | activity, negative = inhibition | Potency
CCN(CC)/[N+]([O-])=N/OCOC(=O)Cc1c(C)n(C(=O)c2ccc(Cl)cc2)c2ccc(OC)cc12 | -15.9% (inactive) | 
CCCN(CCC)CCNC(=O)Cn1cnc2sc(C)c(S(=O)(=O)N3CCC(C)CC3)c2c1=O | -11.1% (inactive) | 
Oc1c(CN2CCN(c3ccc(F)cc3)CC2)cc(Cl)c2cccnc12 |  | 7.08 µM (active)
Oc1c(C(c2ccccc2Cl)N2CCOCC2)sc2nc(-c3ccco3)nn12 (configuration not stated) | -0.624% (inactive) | 
CC1(C)CC(=O)C=C(NCCCNC2CCCCC2)C1 | -17.7% (inactive) | 
c1ccc(C2CNCc3c2ccc2ccccc32)cc1 (configuration not stated) |  | 12.6 µM (active)
COc1ccc(C(=O)Nc2nonc2-c2ccc(OC)c(OC)c2)cc1Cl | -18.6% (inactive) | 
O=C(Nc1ccccc1Cl)/C(Cl)=C(\Cl)S(=O)c1ccccc1 (configuration not stated) |  | 2.24 µM (active)
COc1ccccc1-c1ccnc2[nH]n(-c3ccccc3)c(=O)c12 | 12.7% (inactive) | 
C[C@]12c3[nH]c4ccc(Cl)cc4c3CCN1C(=O)[C@@H](CC(=O)NCCCn1ccnc1)C[C@@H]2C(=O)N1CCOCC1 | -17.1% (inactive) | 
CC(C)(C)c1ccc(C(=O)NCC(c2ccc(Cl)cc2)N2CCOCC2)cc1 (configuration not stated) | -29.8% (inactive) | 
CCCCCCC1(C)NC(c2ccc3c(c2)OCO3)=CC(c2ccccc2O)N1 (configuration not stated) | -2.64% (inactive) | 
CCc1nn(CCCC(=O)NCc2ccccc2OC)c(=O)c2cc3occc3n12 | -7.43% (inactive) | 
O=C(/C(=C/c1cccc(Cl)c1)c1nc2ccccc2[nH]1)c1ccccc1 |  | 3.16 µM (active)
CCC(C)N(C(=O)CSc1nnnn1-c1ccccc1OC)C1CCS(=O)(=O)C1 (configuration not stated) | -8.36% (inactive) | 
C=CC[n+]1c(-c2ccc(C)cc2)csc1NNC(=O)Nc1ccccc1 |  | 11.2 µM (active)
CCOc1ccc(NC(=O)c2cnn(-c3ccccc3)c2-n2cccc2)cc1 | -1.27% (inactive) | 
CCCOc1ccc(C(=O)C(CCC(CNCC)C(=O)c2ccc(OCCC)cc2)CNCC)cc1 (configuration not stated) |  | 3.16 µM (active)
Cc1ccc(-c2cn3c(n2)sc2cc(C(=O)NCc4cccs4)ccc23)c(C)c1 | -4.09% (inactive) | 
CCOC(=O)C1=C(c2ccccc2)Nc2ncnn2C1c1ccc(Cl)cc1 (configuration not stated) | 9.18% (inactive) | 
CC(C)C(=O)NC(NC(=S)NC1CCS(=O)(=O)C1)C(Cl)(Cl)Cl (configuration not stated) | -5.61% (inactive) | 
O=C(Cc1ccc(Cl)cc1)Nc1ccc2nn(-c3ccc(Cl)cc3)nc2c1 | -5.09% (inactive) | 
CCS(=O)(=O)c1ncc(N(Cc2ccc(F)cc2)Cc2ccco2)c(C(=O)Nc2cc(C)ccc2C)n1 | 1.57% (inactive) | 
C=C1C=C(C(F)F)n2ncc(C(=O)NCCc3ccccc3OC)c2N1 | -1.82% (inactive) | 
CCCN(CCC)CCNC(=O)c1cc2c(C)nc3ccccc3c2o1 | -30.9% (inactive) | 

SMILES | activity, negative = inhibition | Potency
CC(C)S(=O)(=O)c1oc(-c2ccc(F)cc2)nc1S(=O)(=O)c1ccc(F)cc1 |  | 1.26 µM (active)
CCOC(=O)c1c(S(=O)(=O)N2CCC(C(=O)NCc3ccccc3OC)CC2)c(C)n(C)c1C | -11.1% (inactive) | 
CCn1c(=O)c(=O)n(CC)c2cc(S(=O)(=O)N3CCc4ccccc43)ccc21 | 8.33% (inactive) | 
COc1ccc(OC)c(-n2nnc3c(sc4nc(C)c(Br)c(C)c43)c2=O)c1 | 1.82% (inactive) | 
CN(C)Cc1cn(-c2ccccc2)nc1-c1ccccc1 | -2.77% (inactive) | 
CCc1ccccc1N1CC(c2nc3ccccc3n2CCCCOc2ccccc2)CC1=O (configuration not stated) | -0.426% (inactive) | 
O=C(CNS(=O)(=O)c1cccc(C(F)(F)F)c1)Nc1ccccc1F | -15.6% (inactive) | 
Cc1ccc(CCNC(=O)Cn2c(-c3cccs3)cc3cc(F)ccc32)cc1 | -3.68% (inactive) | 
COc1ccccc1CNc1ccc(-c2nc(-c3ccccc3C)no2)cc1[N+](=O)[O-] | -9.17% (inactive) | 
CCC(C)NC(=O)Cn1c(=O)n(-c2ccc(Cl)cc2)c(=O)c2c3c(sc21)CCCC3 (configuration not stated) | -12.6% (inactive) | 
O=C(NC1(C(F)(F)F)N=C(c2ccccc2)N(C2CCCCC2)C1=O)c1ccccc1F (configuration not stated) | 0.835% (inactive) | 
COc1ccc(Br)cc1C1CC(=O)Nc2c1c(C)nn2-c1nc(C)cc(C)n1 (configuration not stated) | -3.57% (inactive) | 
O=C1CSC2(C(=O)N(Cc3ccccc3)c3ccccc32)N1c1cccc(F)c1 (configuration not stated) | -24.9% (inactive) | 
CCN(C(=O)Cn1cnc2sc(C)c(S(=O)(=O)N3CCN(c4ncccn4)CC3)c2c1=O)c1ccccc1F | -10.9% (inactive) | 
COc1cc2[nH]c(C)c(CCN3CCN(c4ccccc4)CC3)c2cc1OC | -37.4% (inactive) | 
CN(C)c1ccc(/C=C/c2c3ccccc3nc3ccccc23)cc1 | -19.8% (inactive) | 
CSc1ccc(CCNC(=O)c2cc(C)nc3c2c(C)nn3-c2cccc(F)c2)cc1 | -13.8% (inactive) | 
O=S(=O)(c1ccc(Br)cc1)c1nnn2c1nc(NC1CCCCCC1)c1sccc12 | 43.2% (inactive) | 
O=C(Nc1ccc(Br)cc1)c1ccc(Br)c(S(=O)(=O)NCc2ccccc2)c1 |  | 12.6 µM (active)
CCCCNC(=O)Cn1c(SCc2cccc(Cl)c2)nc2ccncc21 | -13.9% (inactive) | 
CN(C)c1ccc(/C=c2\[nH]c(=O)/c(=C/c3ccc(N(C)C)cc3)[nH]c2=O)cc1 | 9.71% (inactive) | 
Cc1ccc(NC(=O)CSc2cccc3cccnc23)c(C)c1 |  | 14.1 µM (active)
COc1ccc(-c2onc(C)c2C)cc1S(=O)(=O)NCc1cccs1 | -2.96% (inactive) | 
COc1ccc(C(=O)COC(=O)c2ccc([N+](=O)[O-])s2)cc1OC | -5.53% (inactive) | 
CC(C)N1CCC(=NNc2ccc([N+](=O)[O-])cc2S(=O)(=O)N2CCOCC2)CC1 |  | 11.2 µM (active)

SMILES | activity, negative = inhibition | Potency
COc1ccccc1-n1nnnc1SCC(=O)NC(=O)Cc1ccccc1 | -4.63% (inactive) | 
Cc1ccc(-c2nc(=N)sn2Cc2ccccc2)cc1 | 4.17% (inactive) | 
COc1ccc(NC(=O)C2CCCN(S(=O)(=O)c3c(C)[nH]c(=O)[nH]c3=O)C2)c(OC)c1 (configuration not stated) | -24.4% (inactive) | 
Nc1ccccc1N | -6.36% (inactive) | 
Nc1nc(N)c(N=O)c(N)n1 | -18.6% (inactive) | 
CC(C)OCC(O)CN1CCN(C(c2ccccc2)c2ccccc2)CC1 (configuration not stated) | 3.7% (inactive) | 
O=C(c1ccccc1)N1CCN(c2cc(-c3ccccc3)nc3cc(-c4cccc(Cl)c4)nn23)CC1 | 8.56% (inactive) | 
C(=Nc1ccc(/C=C/c2ccnc3ccccc23)cc1)c1cc2c3c(c1)CCCN3CCC2 | 2.32% (inactive) | 
Cc1ccc(S(=O)(=O)/N=C2\C=C(NS(=O)(=O)c3ccc(C)cc3)C(=O)c3ccccc32)cc1 |  | 11.2 µM (active)
N#Cc1ccc[n+](CC(=O)c2ccc(O)c(O)c2)c1 | 18.3% (inactive) | 
Cn1nnc2c(N3CCN(c4ccccc4)CC3)ncnc21 | 58.9% (inactive) | 
COc1ccc(NC(=O)CSc2nccn2C2CCCC2)cc1OC | 0.0461% (inactive) | 
COc1cccc(Nc2nc(N)c([N+](=O)[O-])c(NCc3ccco3)n2)c1 | -14.2% (inactive) | 
O=C(CCSCc1cccc(F)c1)NCc1ccccc1 | -6.59% (inactive) | 
Cc1ccccc1CS(=O)(=O)CC1Nc2ccc(C(=O)NCc3ccc(Cl)cc3)cc2NC1=O (configuration not stated) | -1.42% (inactive) | 
CCOC(=O)c1ccc2c(c1)N(Cc1cccc(OC)c1)C(=O)c1ccccc1S2(=O)=O | -6.73% (inactive) | 
COc1cc2nc(NCC(C)c3ccccc3)n3nc(-c4ccccc4)nc3c2cc1OC (configuration not stated) | 1.87% (inactive) | 
CCc1cc2c(cc(C(=O)OC)n2Cc2nc(-c3ccc(C)cc3)oc2C)s1 | 2.49% (inactive) | 
CCN(CC)c1nc(C#N)nc(OC)n1 | -4.06% (inactive) | 
FC(F)(F)c1cccc(N/N=C/c2ccccc2)c1 |  | 11.2 µM (active)
O=S(=O)(NCc1ccccc1Br)c1ccccc1Br | -10.9% (inactive) | 
Cc1ccc(S(=O)(=O)n2nc(-c3ccc(Cl)cc3)nc2NCc2ccccc2)cc1 | -0.47% (inactive) | 
